# Screens as filed in PubChem.
# ELG1 DNA repair: ELG1-dependent DNA repair inhibition; HEK293T ELG1-luciferase reporter, luminescence, 16 h; DNA damage induced by 5-fluorouridine; Potency, µM (titrated, usually from 46.1 µM), for the others: at the top dose activity change, negative = inhibition, actives largely listed as inhibitors; actives 2.3% (n = 330,000); further: on the % scale 0 is the no-effect control and ±100 the full control effect; nearly all actives have a fitted effect of over 55% in size
#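 Reporter activity after DNA damage by 5-fluorouridine is monitored. Compound-treated cells incubate 16 hr at 37 °C, then ONE-Glo is added for 30 min before luminescence reading.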
# KB-V1 cytotox: KB-V1 MDR subline cytotoxicity; KB-V1 MDR cells viability, CellTiter-Glo, 72 h; actives 3.4% (n = 400,000); Potency, µM (series often up to 46.1 µM), hits mostly cytotoxic; further: on the % scale 0 is the no-effect control and ±100 the full control effect; nearly all actives have a fitted effect of over 60% in size
#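 qHTS viability screen in drug-selected KB-V1 MDR cells: 72 h compound treatment at 37 degrees C, ATP luminescence end point.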
# MCF10A rereplic: DNA re-replication induction in MCF 10a cells; MCF 10A DNA re-replication, Hoechst nuclear intensity, 48 h; Potency, µM (doses to about 46.1 µM), for the others: at the highest dose activity, positive = re-replication, hits mostly activators; actives 2.9% (n = 350,000); AID 624296; further: % of control where 0% means no effect; nearly all actives have a fitted effect of over 50% in size
# KB-3-1 tox: kills parental KB-3-1 adenocarcinoma cells; Potency, µM (doses to about 46.1 µM), hits mostly cytotoxic; actives 1.4% (n = 400,000); KB-3-1 viability, CellTiter-Glo ATP luminescence, 72 h; further: on the % scale 0 is the no-effect control and ±100 the full control effect; nearly all actives have a fitted effect of over 60% in size
#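 Using CellTiter-Glo luminescence, growth of non-resistant KB-3-1 adenocarcinoma cells is assessed 72 h after pin-tool compound addition at 37 °C. Normalized responses across the concentration series yield fitted curves.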
# SW480 rereplic: DNA re-replication induction in SW480 cells | SW480 DNA re-replication, Hoechst DNA content imaging, 48 h | Potency, µM (doses to about 46.1 µM), for inactives: at the top dose re-replication activation, hits mostly activators | actives 1.8% (n = 340,000); further: % of control where 0% means no effect; nearly all actives have a fitted effect of over 55% in size
#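 Cells (250 per well) received 23 nL compound or DMSO by pin tool and were kept 48 hr at 37 C, 5% CO2. Nuclei were then stained with Hoechst for 40 min and scanned for DNA content.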
# Numbers without * were called inactive; i = inactive; ? = inconclusive; · = not tested or not shown; [ ] = dose if it differs, or a comment. Hits are enriched below; roughly 8.1% of the tested compounds scored in any of these assays. The call rests on the fitted dose curve; in most records, active means well fitted curve in the direction sought with a large enough effect; inconclusive means small, poorly fitted or top-dose-only effect, or another doubt; inactive means no such curve, though single readings can be large; an effect the other way counts as inactive or inconclusive. Potency means the concentration at half of the fitted maximal effect.
SMILES,ELG1 DNA repair,KB-V1 cytotox,MCF10A rereplic,KB-3-1 tox,SW480 rereplic
O=C(CCN1C(=O)c2ccccc2S1(=O)=O)Nc1cccc2ccccc12,-13.3%,i,-1.2%,i,-0.7%
O=C(Nc1nc2ccccc2s1)C1c2ccccc2Oc2ccccc21,9.7%,18.4µM*,?,i,?
O=Cc1c(Cl)nc2ccccn2c1=O,16.3%,?,25.9µM*,i,?
COc1ccc(-c2c3c(cc(C)[n+]2[O-])oc2ccc(OC)cc23)cc1,?,10.3µM*,16.4µM*,?,15.4%
Cc1cc(C)c(OCCCCNCc2ccccc2)c(Cl)c1,-10.3%,8.2µM*,23.1µM*,?,?
CN1/C(=C\C=O)C(C)(C)c2ccccc21,-0.9%,i,-1.2%,i,-5.6%
O=C(O)c1nccnc1C(=O)Nc1ccc(S(=O)(=O)N2CCOCC2)cc1,-8.2%,i,-1.1%,i,-5.1%
O=C(c1ccc(Cl)c(S(=O)(=O)N2CCOCC2)c1)N1CCN(Cc2ccccc2)CC1,-6.9%,?,3.8%,i,-8.8%
COc1ccccc1N(CC(=O)NCc1ccc(F)cc1)C(=O)CCC(=O)Nc1ccccn1,9.7%,i,3.9%,i,13.9%
CCOc1ccccc1Nc1ncnc2c1cnn2-c1ccc(C)cc1,·,i,·,i,·
O=C(COc1ccc(Cl)cc1)Nc1ncc([N+](=O)[O-])s1,?,13µM*,?,?,-2.5%
CC(=O)n1c(-c2ccccc2)c(-c2ccccc2)n(C)c1=O,·,i,16.5%,i,-13.5%
CCn1c(SCC(=O)Nc2ccccc2)nc2nc3c(cc2c1=O)COC(C)(C)C3,10.3µM*,i,-1.5%,i,2.5%
COc1ccc(NC(=O)N(C)[C@H]2C[C@H]3c4[nH]c5ccc(-c6ccc(OC)cc6)cc5c4CCN3C[C@H]2[C@H](C)O)cc1,·,?,·,20.6µM*,·
Cc1ccc(CSCc2ccc(C(=O)NC3CCCC3)o2)cc1,?,i,-0.9%,i,-11.3%
Nc1nc(-c2ccc(Cl)cc2)c(S(=O)(=O)c2ccccc2)s1,?,i,7.5%,i,-8.4%
CCCCn1c2ccc(F)cc2c2nnc(NN)nc21,?,i,0.651µM*,i,?
CC(C)(CC(=O)OCC(=O)Nc1ccccc1F)CC1=NS(=O)(=O)c2ccccc2N1,9.2µM*,i,1.6%,i,7.1%
CCN(CC)S(=O)(=O)c1ccc2c(c1)C(=NO)c1cc(S(=O)(=O)N(CC)CC)ccc1-2,7.31µM*,11.6µM*,8.2µM*,6.51µM*,?
O=C(Nc1ccc(N2CCOCC2)c(S(=O)(=O)Nc2ccccc2Cl)c1)c1ccccc1,18.3µM*,i,5.2%,?,-0.7%
CCOC(=O)N1C(=O)[C@@](c2ccc(Cl)cc2)(C(C)C)N1C(=O)OCC,?,?,20.6µM*,i,?
COc1cc(/C=N/N=C(/C(=O)c2ccccc2)c2ccccc2)cc(OC)c1O,?,9.2µM*,?,i,2.9%
CCOC1=C2CN(S(=O)(=O)c3ccc(C)cc3)[C@H](c3ccc(CC)cc3)C[C@@H]2N(S(=O)(=O)c2ccc(C)cc2)[C@H](c2ccccc2)C1,·,i,·,i,·
Cc1cccc(C(=O)OCc2cc(=O)n3nc(-c4cccs4)sc3n2)c1,·,i,·,i,·
O=C(c1cc(COc2c(F)cccc2F)on1)N1CCc2ccccc2C1,-2.6%,i,11.0%,i,-12.0%
SMILES,ELG1 DNA repair,KB-V1 cytotox,MCF10A rereplic,KB-3-1 tox,SW480 rereplic
Cc1ccc(Cn2c(=O)sc3ccccc3c2=O)cc1,18.4%,i,-0.3%,i,-1.7%
CCOC1=C2CN(S(=O)(=O)c3ccc(C)cc3)C(c3ccc(CC)cc3)CC2N(S(=O)(=O)c2ccc(C)cc2)C(c2ccc(CC)cc2)C1 (stereo unspecified),·,i,·,1.03µM*,·
COC(=O)c1sccc1-c1ccc(C(=O)Nc2ccccc2)o1,?,13µM*,13.2%,?,-2.7%
CCCCn1c(SCC#N)nc2ccccc2c1=O,·,i,·,i,·
CCCc1nc2ccccc2c(C(=O)OC(C)C(=O)NCc2ccc3c(c2)OCO3)c1CC (stereo unspecified),20.6µM*,?,?,?,?
c1ccc(-c2ccc(-c3nc(-c4ccncc4)no3)cc2)cc1,?,?,14.6µM*,i,14.8%
CCCC1C2C(=O)N(c3ccccc3OC)C(=O)C2ON1c1ccccc1 (stereo unspecified),0.4%,i,-0.9%,i,-0.1%
OCCN1CCN(c2cc(-c3ccc4ccccc4c3)nc3ccnn23)CC1,·,i,·,i,·
CCCCCCC[C@@H](C/C=C/CCC(=O)N(C)C/C(=C/Cl)C/C(=C\C(=O)N1C[C@H](O)CC1=O)OC)OC,?,i,?,i,?
COc1ccc(OC)c(/C=N/NC(=O)CCc2ccc(O)c(O)c2)c1,1.5%,i,13.1%,i,?
Cc1cc2c(ncn2Cc2ccccc2)c(NS(C)(=O)=O)c1C,?,i,0.4%,i,-4.8%
CCN(CC)c1ccc(CN2CCCCCC2)cc1,12.5%,18.4µM*,?,?,?
O=C(NCCc1csc(-c2ccccc2)n1)c1c(F)cccc1Cl,18.3µM*,i,0.0%,i,-3.1%
CCC1=Nc2cc(C(=O)NCCN3CCCC3)ccc2Sc2ccccc21,8.4%,i,?,i,0.1%
Cc1cc2ccccc2c[n+]1CC(=O)c1ccc(F)cc1,·,i,·,i,·
COc1ccc2c(c1)c(C(=O)N/N=C/c1ccc(Br)cc1)c(C)n2C,?,?,13µM*,?,10.3µM*
O=C(Nc1cccc(Cl)c1N1CCCCC1)c1ccc2c(c1)OCCO2,0.3%,i,?,i,-0.2%
O=C1OC2(CCCCC2)OC(=O)C1=CNc1nccs1,4.6%,i,6.9%,i,-18.1%
O=C(NC(=S)N1CCN(c2nc(-c3ccccc3)cs2)CC1)c1cncc(Br)c1,?,?,20.6µM*,?,16.4µM*
Cc1ccc2c(c1)c1c3n2CCN(CCC#N)C3CCC1 (stereo unspecified),·,18.4µM*,·,i,·
O=C(c1cccn(Cc2ccc(C(F)(F)F)cc2)c1=O)N1CCOCC1,14.4%,i,0.3%,i,0.8%
Cc1cccc(C)c1-n1nnnc1C(c1ccnc2ccccc12)N1CCCN(C(=O)OC(C)(C)C)CC1 (stereo unspecified),·,i,·,?,·
Cc1ccc(NC(=O)CN2CCSc3ccc(S(=O)(=O)N4CCCC4)cc32)cc1,·,11.6µM*,·,i,·
Cc1ccc(CSc2nc3ccccc3c(=O)n2Cc2ccco2)cc1,?,?,?,?,13.0%
C[C@H](CO)N1C[C@H](C)[C@H](CN(C)S(C)(=O)=O)OCc2ccccc2-c2c(n(C)c3ccccc23)C1=O,·,?,·,i,·
CC1(C)CC(=O)c2cc(OCC(=O)N3CCCCCC3)ccc2O1,?,18.4µM*,9.1%,i,-12.1%
Cc1nc2c(-c3ccc(F)cc3)c(C)[nH]n2c(=O)c1Cl,-0.9%,i,12.5%,10.3µM*,7.31µM*
COc1ccc(C(=O)NC2(C(F)(F)F)C(=O)NC(C)=C2C#N)cc1 (stereo unspecified),·,i,·,i,·
